Hits are enriched below; roughly 13% of the tested compounds scored in any of these assays.
L major viab: inhibitors of Leishmania major promastigote growth | Leishmania major promastigotes, resazurin fluorescence viability | inhibition, % at 10 µM | actives 9% (n = 200,000); in the data active = inhibition above about 50%;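 note: promastigotes grown with compound for 44 hours at 28 °C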
WT yeast gro inh: growth inhibition of WT yeast, mitochondrial fusion screen; mitochondrial fusion phenotypic screen, WT strain; inhibition, % at 10 µM; actives 2.1% (n = 190,000); in the data active = inhibition above about 58%; tested in S. cerevisiae
RAM network inh: inhibitors of the yeast RAM network; S. cerevisiae dse1pr::URA3 reporter, 5-FOA growth OD615, 2 d; analog-sensitive cbk1-as2 kinase mutant strain; inhibition, % at 50 µM; actives 1.8% (n = 190,000);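 active = inhibition above a set limit, 3 SD over mean compound inhibition, cut at about 8.4% in these data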;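 note: 0% = DMSO-only wells with no growth and 100% = 10 µM 1-NA-PP1 full growth; inhibition rescues growth on 5-FOA so higher OD means more RAM inhibition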
CHOP inhibitor: inhibitors of CHOP induction in ER stress response | CHO-K1 CHOP-promoter luciferase, tunicamycin-induced, 15-18 h | actives 3.8% (n = 220,000) | AID 2732 | inhibition, % at 10 µM;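 active = compounds that reduced the stress-induced luciferase reporter signal by more than about 70% of percent inhibition, limit read from the data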;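 note: 0% = tunicamycin plus vehicle and 100% = wells without tunicamycin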
CHOP confirm: confirmation of CHOP induction inhibitors; shares compounds with CHOP inhibitor; CHO-CHOP promoter luciferase reporter, tunicamycin-induced, luminescence; inhibition, % at 10 µM; actives 45% (n = 2,100);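 active = mean of three repeat readings of reporter signal inhibition above a set limit, cut at about 70% in these data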;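 note: 0% = tunicamycin plus vehicle and 100% = wells lacking tunicamycin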
The depositor's hits bear a star.

`CC(OC(=O)c1oc2ccccc2c1CSC1CCCCC1)C(=O)NC(N)=O` (stereo unspecified) gave L major viab 0.4, WT yeast gro inh -8.8, RAM network inh 1.3, CHOP inhibitor 101.2* and CHOP confirm 36.3.
For O=c1c(Cl)c(Cl)cnn1Cc1nnc(-c2ccccc2Br)o1 the results were L major viab 99.5*, WT yeast gro inh 41.3, RAM network inh 2.1, CHOP inhibitor 104.2* and CHOP confirm 122.1*.
For Cc1onc(-c2c(Cl)cccc2Cl)c1-c1nc2cc(Cl)ccc2c(=O)o1 the results were CHOP inhibitor 29.5.
O=C(Nc1nnc(COc2ccccc2F)s1)Nc1ccccc1F was read as CHOP inhibitor 99.1* and CHOP confirm -6.4.
O=C(c1ccc(COc2ccccc2Br)o1)N1CCCCCC1 was read as L major viab -2.5, WT yeast gro inh 36.2, RAM network inh 0.9 and CHOP inhibitor 5.6.
CCOc1cc(/C=C2/C(=O)ON=C2C)ccc1OCc1ccc(F)cc1 was read as L major viab 32.9, WT yeast gro inh 4.0, RAM network inh 9.9*, CHOP inhibitor 99.5* and CHOP confirm 124.5*.
For CCOc1ccc(-c2cc(CCCC(=O)NCc3ccc(C)cc3)no2)cc1 the results were L major viab -1.0, WT yeast gro inh 12.7, RAM network inh 4.7, CHOP inhibitor 96.3* and CHOP confirm 78.0*.
CC(C)(C)C(=O)NC(NC(=S)Nc1sc2c(c1C#N)CCCC2)C(Cl)(Cl)Cl (stereo unspecified) was read as L major viab -1.5, WT yeast gro inh -0.7, RAM network inh 2.5, CHOP inhibitor 97.1* and CHOP confirm 74.4*.
CC(=O)NCc1ccc(C(=O)CCl)cc1 was read as L major viab 93.3*, WT yeast gro inh -2.2, RAM network inh 0.8, CHOP inhibitor 106.2* and CHOP confirm -3.1.
For O=C(O)c1ccc(NCCc2ccc(Cl)cc2)c([N+](=O)[O-])c1 the results were L major viab -8.9, WT yeast gro inh 11.7, RAM network inh 4.8 and CHOP inhibitor -12.3.
`Nc1ccc(S(=O)(=O)Nc2nccc(/C=C/c3ccc(Cl)cc3Cl)n2)cc1` gave CHOP inhibitor 23.6.
Screening CCOc1cc(/C=C2/C(=O)ON=C2C)ccc1OCc1ccccc1 returned L major viab 39.9, WT yeast gro inh 2.4, RAM network inh 10.4*, CHOP inhibitor 105.1* and CHOP confirm -16.2.
O=C(Nc1ccc(F)cc1)N1CCn2c(nc3ccccc32)C1 was read as L major viab 0.3, WT yeast gro inh -3.9, RAM network inh 1.7, CHOP inhibitor 98.4* and CHOP confirm -2.6.
Screening CCOC(=O)C1CCN(C(=O)NS(=O)(=O)c2ccc(C)cc2)CC1 returned L major viab -2.5, WT yeast gro inh 0.3, RAM network inh 0.0 and CHOP inhibitor 4.4.
For Cc1ccc(/C=N/NC(=O)CSCc2ccc(Cl)cc2)cc1 the results were L major viab 0.3, WT yeast gro inh 28.6, RAM network inh 2.2, CHOP inhibitor 110.5* and CHOP confirm 88.9*.
Screening O=C(c1ccco1)N1N=C(c2ccc(Br)cc2)CC1(O)C(F)(F)F (stereo unspecified) returned L major viab -1.0, WT yeast gro inh 9.4, RAM network inh 1.4 and CHOP inhibitor 48.7.
For COc1cc(OC)c(/C=N/NC(=O)c2ccc(NC(C)=O)cc2)cc1Br the results were L major viab -1.4, WT yeast gro inh -5.0, RAM network inh -0.1, CHOP inhibitor 104.0* and CHOP confirm -8.6.
Screening C=CCn1c(CCNC(=O)c2ccc(Cl)c(Cl)c2)nnc1SCCOc1ccc(OC)cc1 returned L major viab 6.4, WT yeast gro inh 34.7, RAM network inh 1.0, CHOP inhibitor 97.3* and CHOP confirm 81.0*.
Cc1ccc(NC(=O)c2nc[nH]c2C(=O)N[C@@H](C)C(=O)OC(C)(C)C)cc1 was read as CHOP inhibitor 96.6* and CHOP confirm 78.2*.
Cc1ccccc1Cn1c(=O)n(CC2CCC(C(=O)NCCc3ccccc3)CC2)c(=O)c2ccccc21 (stereo unspecified) was read as L major viab 11.3, WT yeast gro inh -0.8, RAM network inh 5.8 and CHOP inhibitor -19.5.
Screening CCCn1c(N/N=C(C)\C=C\c2ccccc2)nc2c1c(=O)[nH]c(=O)n2C returned L major viab 10.6, WT yeast gro inh -15.7, RAM network inh 1.4, CHOP inhibitor 103.5* and CHOP confirm -30.8.
For Cc1onc(-c2c(F)cccc2Cl)c1C(=O)N1CCOC12CCCCC2 the results were L major viab -7.8, WT yeast gro inh -23.0, RAM network inh 4.2 and CHOP inhibitor 7.5.
Screening Cc1ccc(NC(=O)CSc2nc3ccccc3c3nc(CCc4c(C)n[nH]c4C)nn23)cc1F returned L major viab 7.5, WT yeast gro inh -1.5, RAM network inh 1.8, CHOP inhibitor 107.7* and CHOP confirm 78.6*.
Cc1ccc(OCCC(=O)O)cc1 was read as CHOP inhibitor 11.6.
`CCn1nc(C)c(CNC(=O)Nc2ccc3c(c2)OCO3)c1C` gave L major viab -4.4, WT yeast gro inh -15.1, RAM network inh 3.2 and CHOP inhibitor -0.6.
COc1ccccc1C1OC2=C(Nc3ccc([N+](=O)[O-])cc3N2)C1=O (stereo unspecified) was read as CHOP inhibitor 0.0.
O=C(NC1CCCC1)C(c1ccccc1)N(Cc1cccnc1)C(=O)Cc1cccs1 (stereo unspecified) was read as L major viab 44.6, WT yeast gro inh -28.8, RAM network inh 1.0 and CHOP inhibitor 2.4.
O=c1cc(-c2ccccc2)nc2c(-c3ccccc3)c(C(F)(F)F)[nH]n12 was read as CHOP inhibitor 5.3.
Screening Cc1ccc(C)n1-c1cccc(S(=O)(=O)N2CCOCC2)c1 returned L major viab 12.4, WT yeast gro inh 1.4, RAM network inh 2.8 and CHOP inhibitor -6.5.
CC(C)Cn1c2c(c(=O)[nH]c1=O)C(C(F)(F)F)(C(F)(F)F)N=C(CCC1CCCCC1)N2 was read as L major viab 79.8*, WT yeast gro inh -1.3, RAM network inh 1.9, CHOP inhibitor 101.8* and CHOP confirm 82.3*.
`O[C@@H]1COC(Nc2ccc(N=Nc3ccccc3)cc2)C[C@@H]1O` (stereo partly specified) gave CHOP inhibitor 9.8.
`Cc1ccc(-c2nc3ncccc3o2)cc1NC(=S)NC(=O)c1ccco1` gave L major viab 1.1, WT yeast gro inh -7.0, RAM network inh 2.7 and CHOP inhibitor -0.6.
Screening C=CCOc1ccc(C2c3c(oc4ccccc4c3=O)C(=O)N2c2ccccn2)cc1OCC (stereo unspecified) returned WT yeast gro inh 17.1.
O=C(N/N=C/C=C\c1ccccc1[N+](=O)[O-])c1cc(-c2ccc3ccccc3c2)n[nH]1 was read as L major viab 23.7, WT yeast gro inh 20.2, RAM network inh 2.2, CHOP inhibitor 106.2* and CHOP confirm -33.8.

Screening data (PubChem BioAssay)
